# Source: PubChem BioAssay (NCATS)
# Results filed as inconclusive are left out. A call without a number means that no potency is given here. Calls of active or inactive are those of the source. The call rests on the fitted dose curve; in most records, active means well fitted inhibition curve with a large enough effect; inconclusive means small, poorly fitted or top-dose-only effect; inactive means flat fitted curve, though single readings scatter.
# Legend:
# Assay in all cases: qHTS profiling for inhibitors of Plasmodium falciparum proliferation (AID 504749); further: nearly all actives have a fitted effect of over 60% in size
# Conditions in all cases: P. falciparum in erythrocytes, SYBR Green DNA, 72 h; series mostly up to 28.7 µM
# 3D7 = system: 3D7
# How it was run: (§1)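 P. falciparum-infected erythrocytes (0.3% parasitemia, 2.5% hematocrit final) were exposed to compounds for 72 h at 37 C in 5% CO2, then lysed with SYBR Green buffer overnight at room temperature; parasite DNA fluorescence was normalized to artemisinin and DMSO controls.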
# CP185 = system: CP185
# How it was run: as §1
# CP191 = system: CP191
# How it was run: as §1
# CP194 = system: CP194
# How it was run: as §1
# CP203 = system: CP203
# How it was run: as §1
# CP211 = system: CP211
# How it was run: as §1
# CP237 = system: CP237
# How it was run: as §1
# CP238 = system: CP238
# How it was run: as §1
# CP250 = system: CP250
# How it was run: as §1
# CP252 = system: CP252
# How it was run: as §1
# CP262 = system: CP262
# How it was run: as §1
# CP291 = system: CP291
# How it was run: as §1
# DFO2036 = system: DFO2036
# How it was run: as §1
# DIV30 = system: DIV30
# How it was run: as §1
# Dd2 = system: Dd2
# How it was run: as §1
# HB3 = system: HB3
# How it was run: as §1
# ICS = system: ICS
# How it was run: as §1
# N140 = system: N140
# How it was run: as §1
# PAD = system: PAD
# How it was run: as §1
# TAB113 = system: TAB113
# How it was run: as §1
# Potency means the concentration at half of the fitted maximal effect.
Structure (SMILES),Potency (3D7),Potency (CP185),Potency (CP191),Potency (CP194),Potency (CP203),Potency (CP211),Potency (CP237),Potency (CP238),Potency (CP250),Potency (CP252),Potency (CP262),Potency (CP291),Potency (DFO2036),Potency (DIV30),Potency (Dd2),Potency (HB3),Potency (ICS),Potency (N140),Potency (PAD),Potency (TAB113)
CCCCCc1cc(O)c2c(c1)OC(C)(C)C1CC=C(C)CC21 (stereo not given),2.82 µM (active),6.31 µM (active),3.98 µM (active),5.36 µM (active),2.13 µM (active),5.36 µM (active),1.78 µM (active),3.16 µM (active),7.08 µM (active),3.16 µM (active),4.26 µM (active),6.75 µM (active),3.16 µM (active),2.39 µM (active),2.51 µM (active),5.01 µM (active),0.891 µM (active),1.12 µM (active),1.78 µM (active),2 µM (active)
CCCN1CCCC2Cc3nc(N)ncc3CC21 (stereo not given),inactive,inactive,inactive,inactive,inactive,inactive,inactive,inactive,inactive,inactive,inactive,inactive,inactive,inactive,inactive,inactive,inactive,inactive,inactive,inactive
C=CC[N+]1(C)CCC23c4c5ccc(O)c4O[C@H]2C(=O)CC[C@@]3(O)C1C5 (stereo not given in full),inactive,inactive,inactive,inactive,inactive,inactive,inactive,inactive,inactive,inactive,inactive,inactive,inactive,inactive,inactive,inactive,inactive,inactive,inactive,inactive
C=CC[C@]1(O)CCC2C3CCC4=CCCCC4C3CCC21C (stereo not given in full),inactive,inactive,inactive,inactive,inactive,inactive,inactive,inactive,inactive,inactive,inactive,inactive,inactive,inactive,–,–,–,inactive,inactive,inactive
CCC(=O)OC1(c2ccccc2)CCN(C)CC1C (stereo not given),inactive,–,inactive,–,–,inactive,3.98 µM (active),–,–,–,inactive,–,–,inactive,5.62 µM (active),inactive,inactive,–,inactive,–
C#C[C@]1(O)CC[C@H]2[C@@H]3CCC4=CC(=O)CCC4(C)[C@H]3CCC21C (stereo not given in full),inactive,inactive,inactive,inactive,inactive,inactive,inactive,inactive,inactive,inactive,inactive,inactive,inactive,inactive,inactive,inactive,inactive,inactive,inactive,inactive
CC(C)CCC(=O)OC1CCC2C3CCC4=CC(=O)CC[C@]4(C)C3CC[C@]12C (stereo not given in full),–,10 µM (active),6.31 µM (active),inactive,inactive,inactive,11.2 µM (active),–,10 µM (active),–,inactive,–,–,inactive,–,–,7.94 µM (active),–,–,7.08 µM (active)
CC(Cc1ccccc1)N(C)C (stereo not given),inactive,inactive,inactive,inactive,inactive,inactive,inactive,inactive,inactive,inactive,–,inactive,inactive,inactive,inactive,inactive,inactive,inactive,inactive,inactive
C[C@]12CC[C@H]3[C@@H](CC[C@@]45O[C@@H]4C(=O)C(C#N)C[C@]35C)[C@@H]1CC[C@@H]2O (stereo not given in full),inactive,–,–,–,inactive,inactive,inactive,inactive,–,–,inactive,inactive,–,inactive,inactive,inactive,–,–,inactive,–
CC1CC[C@@]2(NC1)OC1CC3C4CC[C@@H]5CC(O)CC[C@@]5(C)C4CC[C@]3(C)C1C2C (stereo not given in full),inactive,inactive,inactive,inactive,inactive,inactive,inactive,inactive,inactive,inactive,inactive,inactive,inactive,–,–,–,10 µM (active),–,–,inactive
CCC/C=C/C=C/C(=O)OC1/C(=C/C(=O)OC)CC2CC(C(C)O)OC(=O)CC(O)CC3CC(OC(C)=O)C(C)(C)C(O)(CC4C/C(=C/C(=O)OC)CC(/C=C\C(C)(C)C1(O)O2)O4)O3 (stereo not given),2.82 µM (active),1 µM (active),1.12 µM (active),–,–,–,2.82 µM (active),1 µM (active),1 µM (active),1.26 µM (active),–,2.69 µM (active),1.26 µM (active),1.07 µM (active),2.24 µM (active),2.24 µM (active),0.562 µM (active),1.12 µM (active),1.78 µM (active),1.78 µM (active)
COC(=O)C1C(OC(=O)c2ccccc2)CC2CCC1N2C (stereo not given),inactive,inactive,inactive,inactive,inactive,inactive,inactive,inactive,inactive,inactive,inactive,inactive,inactive,inactive,inactive,inactive,inactive,inactive,inactive,inactive
C=C1CC2C(CC[C@]3(C)C(=O)CCC23)[C@]2(C)C=CC(=O)C=C12 (stereo not given in full),inactive,inactive,inactive,inactive,inactive,inactive,inactive,inactive,inactive,inactive,inactive,inactive,inactive,inactive,inactive,inactive,inactive,inactive,inactive,inactive
CCN(CC)C(=O)N[C@@H]1C=C2c3cccc4[nH]cc(c34)C[C@H]2N(C)C1,–,–,–,–,inactive,–,–,–,–,–,–,–,inactive,8.49 µM (active),14.1 µM (active),–,8.91 µM (active),12.6 µM (active),–,7.94 µM (active)
C#CC1(O)C=CC2C3CCC4=CC(=O)CCC4C3CCC21CC (stereo not given),–,–,5.01 µM (active),–,–,–,3.55 µM (active),inactive,–,inactive,–,15.1 µM (active),–,–,inactive,10 µM (active),–,inactive,–,–
COC(C(=O)C(O)C(C)O)C1Cc2cc3cc(OC4CC(OC5CC(O)C(OC)C(C)O5)C(OC(C)=O)C(C)O4)c(C)c(O)c3c(O)c2C(=O)C1OC1CC(OC2CC(OC3CC(C)(O)C(OC(C)=O)C(C)O3)C(O)C(C)O2)C(O)C(C)O1 (stereo not given),0.631 µM (active),1.26 µM (active),1.78 µM (active),6.75 µM (active),4.78 µM (active),–,0.0891 µM (active),1.26 µM (active),2 µM (active),2 µM (active),3.38 µM (active),2.13 µM (active),1 µM (active),–,0.178 µM (active),0.355 µM (active),0.112 µM (active),1 µM (active),0.891 µM (active),0.708 µM (active)
CN(C)[C@@H](Cc1ccccc1)c1ccccc1,inactive,inactive,inactive,inactive,inactive,inactive,8.91 µM (active),inactive,inactive,inactive,inactive,inactive,inactive,inactive,10 µM (active),inactive,inactive,inactive,inactive,inactive
CC(CO)NC(=O)C1C=C2c3cccc4[nH]cc(c34)CC2N(C)C1 (stereo not given),inactive,inactive,inactive,inactive,inactive,inactive,inactive,inactive,inactive,inactive,inactive,inactive,inactive,inactive,inactive,inactive,inactive,inactive,inactive,inactive
CC(=O)O[C@H]1C[C@H](O[C@H]2[C@@H](O)CC(O[C@H]3[C@@H](O)C[C@H](O[C@H]4CC[C@@]5(C)[C@H](CC[C@@H]6[C@@H]5CC[C@]5(C)[C@@H](C7=CC(=O)OC7)CC[C@]65O)C4)O[C@@H]3C)O[C@@H]2C)O[C@H](C)[C@H]1O[C@@H]1O[C@H](CO)[C@@H](O)[C@H](O)[C@H]1O (stereo not given in full),–,inactive,–,inactive,–,inactive,–,inactive,inactive,inactive,inactive,inactive,inactive,inactive,inactive,inactive,inactive,inactive,inactive,inactive
CCCC(C)C1(CC)C(=O)NC(=S)NC1=O (stereo not given),inactive,inactive,inactive,inactive,inactive,inactive,inactive,inactive,inactive,inactive,inactive,inactive,inactive,inactive,inactive,inactive,inactive,inactive,inactive,inactive
CC(=O)[C@H]1CC[C@H]2C3CC[C@H]4C[C@H](O)CC[C@]4(C)C3CC[C@]12C (stereo not given in full),inactive,inactive,inactive,inactive,inactive,inactive,inactive,inactive,inactive,inactive,inactive,inactive,inactive,inactive,inactive,inactive,inactive,inactive,inactive,inactive
C[C@@H](N)[C@@H](O)c1ccc(O)c(O)c1,inactive,inactive,inactive,inactive,inactive,inactive,inactive,inactive,inactive,inactive,inactive,inactive,inactive,inactive,inactive,inactive,inactive,inactive,inactive,inactive
CC(C)=CC1C(C(=O)OCc2coc(Cc3ccccc3)c2)C1(C)C (stereo not given),inactive,inactive,–,inactive,inactive,inactive,inactive,inactive,inactive,inactive,inactive,inactive,inactive,inactive,inactive,inactive,–,inactive,inactive,–
